NS1 function inh = influenza NS1 inhibition; Potency, µM (doses to about 46.1 µM), inactives show top-dose activity, positive = more growth; hit rate 0.4% among 270,000; AID 2326; calls by dose curve; also: potency is read from the fitted curve at half-maximal effect; actives are rising curves; nearly all actives have a fitted effect of over 50% in size
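Read-out: OD600 growth recovery of NS1-expressing budding yeast. Cells grown overnight at 30C in -URA glucose medium, washed, resuspended and diluted 1:100 in 2% galactose assay medium, pH 6.0. Same strain lacking NS1 served as positive control.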
Shiga toxin inh = inhibitors of Shiga toxin in Vero cells; hit rate 9.2% among 290,000; inhibition, % at 38.7 µM; Vero cells, Shiga toxin protein synthesis inhibition reporter; AID 2315; in the data active = inhibition mostly above about 28%, no sharp cut-off; inactive = mostly below about 43%; also: 0% is about no effect
Pf growth 96h = P. falciparum growth inhibition at 96 hour, primary screen for plastid delayed-death inhibitors | hit rate 6.9% among 320,000 | Potency, µM (doses to about 28.7 µM), for inactives: at the top dose activity change, negative = inhibition, actives largely listed as inhibitors | AID 504834 | P. falciparum luciferase reporter growth, 96 h; also: potency is read from the fitted curve at half-maximal effect; % is scaled to controls: 0 for no effect and ±100 for the full control effect
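Readout is luminescence from an integrated firefly luciferase in P. falciparum. Red cells, 2% hematocrit and 0.05% parasitemia final, were cultured with compound through two parasite generations (96 hours) at 37 C, 5% CO2.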
Pf growth 48h = P. falciparum growth inhibition at 48 hours (one generation). Potency, µM (highest dose often 28.7 µM), for inactives: at the highest dose activity change, negative = inhibition, hits mostly inhibitors. P. falciparum luciferase growth in erythrocytes, 48 h. hit rate 5.9% among 310,000; also: potency is read from the fitted curve at half-maximal effect; % is scaled to controls: 0 for no effect and ±100 for the full control effect
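Luminescence readout; reporter = integrated firefly luciferase in P. falciparum. RBC culture at 2% hematocrit, 0.1% parasitemia final, 37 C/5% CO2; decreased signal taken as growth inhibition.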
Cycloheximide cs = counter-screen for Shiga toxin inhibitors: cycloheximide protein synthesis inhibition; cell reporter, cycloheximide protein synthesis inhibition counterscreen; hit rate 12% among 300,000; max response, %; AID 2314; in the data active = max response mostly above about 13%, no sharp cut-off; inactive = mostly below about 14%; also: read at 38.3 µM for the half of the compounds with a filed dose; 0% is about no effect
Sm TGR block = blocks Schistosoma mansoni thioredoxin glutathione reductase. Q962Y6. purified TGR, DTNB reduction, TNB absorbance 405 nm. Potency, µM (top dose mostly 114 µM), for the others: at the highest dose activity change, negative = inhibition, usual class: inhibitors. hit rate 3% among 360,000. AID 485364; also: potency is read from the fitted curve at half-maximal effect; % is scaled to controls: 0 for no effect and ±100 for the full control effect; nearly all actives have a fitted effect of over 60% in size
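First, TGR (20 nM dispensed) and NADPH were mixed with compound. Second, a 15 min room-temperature incubation followed. Third, further NADPH and then DTNB were added to start the reaction. Finally, TNB absorbance was monitored kinetically.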
An asterisk follows results filed as active; ? = inconclusive; / = no result shown; [ ] = another dose, or the depositor's remark. Shown are actives, neighbours in structure and some others; about 21% of the full set was active somewhere. Unless noted, calls follow the shape of the dose curve; as a rule, active = well fitted curve in the direction sought with a large enough effect; inconclusive = small, poorly fitted or top-dose-only effect, or another doubt; inactive = no such curve, though single readings can be large; an effect the other way counts as inactive or inconclusive.

SMILES	NS1 function inh	Shiga toxin inh	Pf growth 96h	Pf growth 48h	Cycloheximide cs	Sm TGR block
O=[N+]([O-])c1cc(-c2cnc3ccccc3n2)ccc1Oc1ccc(Cl)cc1	-2.9%	39.3*	?	15.2%	37.9*	3.5%
CCOC(=O)C1(CCOC)CCN(Cc2ccncc2)CC1	1.0%	-3.5	-2.8%	-0.7%	-1.2	-1.9%
CCOc1ccc(-n2c(C)cc(/C=N/Nc3nc(C)cc(=O)[nH]3)c2C)cc1	5.7%	9.2	?	1.65µM*	-2.4	-11.3%
O=C(COC(=O)/C=C/c1ccc(S(=O)(=O)N2CCOCC2)cc1)NC1CCCCCCC1	/	-6.3	36.5%	-5.4%	-1.0	-0.6%
CC(=O)N1CCc2cc(S(=O)(=O)NC(CC(C)C)C(=O)N3CCCC3)ccc21 (stereo unspecified)	3.6%	-6.1	11.7µM*	10.9%	1.1	-0.7%
COc1ccccc1N1CCN(C(=O)c2ccc(-c3ccc(Cl)cc3)o2)CC1	/	/	11.7µM*	?	/	-18.7%
Cc1cccc(NN=C2c3ccccc3-c3ccccc32)c1	1.8%	17.3	82.8%	6.0%	16.2	-5.7%
O=C(Nc1cccc(-c2ccc(N3CCOCC3)nn2)c1)c1ccc([N+](=O)[O-])cc1	/	/	9.28µM*	?	/	0.1%
CNC(=S)Nc1ccc2nc(C)c(C)nc2c1	-10.5%	46.1	4.4%	70.0%	16.4	31.6µM*
COc1ccccc1N1CCN(C(=O)Cn2nc3n(C)c4ccccc4n3c(=O)c2=O)CC1	-1.4%	-16.7	?	6.5%	-1.0	-0.1%[57.1 µM]
CS(=O)(=O)Nc1cccc(C2=NN(S(C)(=O)=O)C(c3ccc4c(c3)OCO4)C2)c1 (stereo unspecified)	-13.7%	49.7*	2.33µM*	36.6%	24.7*	-2.5%
c1cncc(-c2nc(-c3ccc4c(c3)OCCO4)cs2)c1	-68.2%	128.3*	-65.8%	-5.0%	63.0*	5.7%
Cc1noc(C)c1COc1ccc(C(=O)N2CCCC(C(N)=O)C2)cc1 (stereo unspecified)	11.0%	-4.7	29.5%	85.8%	1.3	2.4%
CC(C)(C)OC(=O)NCCCC[C@H](NC(=O)c1nc[nH]c1C(=O)N[C@@H](CCCCNC(=O)OC(C)(C)C)C(=O)OC(C)(C)C)C(=O)OC(C)(C)C	-9.1%	-6.1	1.65µM*	2.08µM*	6.1	-1.6%
O=C(Nc1cccc(NC(=O)c2cncc(Br)c2)c1)c1cncc(Br)c1	17.7%	/	?	3.7µM*	-1.3	2.5%
CC(C)(C)C(=O)N1CCN(c2nc3ccccc3s2)CC1	-2.5%	76.1*	179.2%	115.9%	57.0*	3.1%
Cc1cccc(CS(=O)(=O)Cc2ccc(C(=O)N3CCC4(CC3)OCCO4)o2)c1	3.0%	-12.7	/	3.9%	3.9	?
Cc1ccc(-n2ccn(CC(=O)NCCc3ccccc3)c(=O)c2=O)cc1C	-14.8%	17.6	3.9%	48.0%	32.9*	-10.8%
COc1cc(OC)c(OC)cc1/C=C1\Oc2cc(OS(C)(=O)=O)ccc2C1=O	2.3%	12.6	243.1%	8.9%	0.3	0.2%
Cn1c(=O)c(C(=O)CCl)c(N)n(CC2CC2)c1=O	19.5%	-21.9	?	-5.3%	-3.1	14.1µM*
CCn1cc(/C=N\NC(=O)c2csc3ccccc23)c(C)n1	0.0%	82.3	-6.5%	/	44.4*	-2.6%
COc1ccc(C(c2nnnn2Cc2ccccc2)N2CCN(c3ccccc3)CC2)cc1 (stereo unspecified)	-1.7%	-27.8	13.1µM*	?	1.3	-0.5%
O=C1COc2ccc3ccccc3c21	0.7%	40.4	18.8%	30.9%	16.3*	-9.6%
CC(C)C(OC(=O)Cn1nnc2ccccc21)C(=O)NC1CCCC1 (stereo unspecified)	-0.7%	26.0	-2.2%	7.8%	-2.9	-1.6%
O=C(Nc1ccc2oc(-c3cccnc3)nc2c1)c1ccc(-c2cccc(OC(F)(F)F)c2)o1	/	/	/	/	/	10µM*
SMILES	NS1 function inh	Shiga toxin inh	Pf growth 96h	Pf growth 48h	Cycloheximide cs	Sm TGR block
CCCOC(=O)c1cccc(NC(=O)C(C)(C)C)c1	-46.9%	32.2*	17.0%	20.6%	18.1*	0.8%
CSc1ccccc1OCc1cc(C(=O)N(C)C2CCCc3ccccc32)no1 (stereo unspecified)	13.5%	50.4*	19.6%	?	34.9	?
CCn1c(COc2ccccc2C)nnc1SCC(=O)O	-6.7%	14.4	-16.7%	/	-2.6	1.5%
COc1ccc(S(=O)(=O)Cc2ccc(C(=O)N3CC(C)CC(C)C3)o2)cc1 (stereo unspecified)	7.4%	-3.8	?	9.9%	-0.6	?
O=C1CCCC(O)=C1N=Nc1cccc(C(=O)O)c1	/	58.6	24.9%	10.4%	17.1*	-26.0%
O=C(NCCc1nnc2ccc(NCc3ccc(Cl)cc3)nn12)c1ccccc1	/	-6.2	-23.5%	-26.7%	-1.6	3.3%
O=C(N=NC(=O)c1ccc2c(O)n(CC3CCCO3)c(O)c2c1)c1cccnc1 (stereo unspecified)	6.8%	-15.6	13.1%	?	-2.3	4.1%
Fc1cccc(Cl)c1CSC1=NCCS1	6.9%	61.5*	37.2%	60.0%	34.7*	6.0%
CC(=O)c1ccc2c(c1)OCCOCCOCCO2	2.7%	-1.5	-23.2%	5.5%	-1.2	-21.8%
Cc1ccc(S(=O)(=O)NCC2CCC(C(=O)NCCCN3CCCC3=O)CC2)cc1 (stereo unspecified)	7.4%	-5.0	-6.8%	0.2%	-9.4	-2.2%
O=C(O)C1C2C=CC(C2)C1C(=O)NCc1ccc(Cl)cc1Cl (stereo unspecified)	3.6%	1.0	5.2%	3.6%	-3.3	-31.2%
Cc1cc(NC(=O)/C=C/c2ccccc2Cl)no1	-8.0%	67.3*	?	?	23.0*	0.4%
Cc1cc(C)n(C(=O)c2c([N+](=O)[O-])c(C)nn2C)n1	-4.1%	-2.5	-6.6%	14.6%	1.3	9.8%
COc1ccccc1-c1nnc(SCc2nc3ccccc3[nH]2)n1C	11.0%	-4.2	/	-10.8%	-2.4	-9.8%
C[C@@H]1NC(=O)c2cc([N+](=O)[O-])cc(I)c2NCCCC[C@@H](C(N)=O)NC(=O)[C@H](CCC(=O)O)NC1=O	26.8%	-16.3	-10.9%	-0.1%	-3.6	-15.2%
CCOC(=O)c1c[nH]c2c3c(ccc2c1=O)CCCC3	4.0%	44.6	?	0.329µM*	22.0*	6.0%
Cc1ccc(-c2cc(C(=O)NCc3cccs3)no2)cc1	9.4%	23.1	17.2%	103.5%	9.1*	-4.1%
CC(C)C(NC(=O)OCc1ccccc1)C(=O)NCc1ccc(C(=O)O)cc1 (stereo unspecified)	8.3%	-9.9	14.1%	7.0%	2.5	1.5%
COc1ccc(-n2nc(C(=O)NCC(=O)NCCc3ccc(OC)c(OC)c3)c3ccccc3c2=O)cc1	-4.4%	19.0	-19.3%	?	0.7	-8.9%
CCN(CC)c1ccc(CNc2nc3ccccc3n2CC)cc1	-51.2%	-12.8	3.4%	21.8%	1.5	6.0%
Cc1cccc(NC(=O)CSc2nnc(-c3ccccc3)n2N)c1	17.9%	12.2	26.2%	23.0%	12.1	4.8%
COc1ccccc1-c1noc(-c2ccccc2C(=O)NCc2ccco2)n1	2.1%	30.5	7.2%	-0.2%	14.0*	/
Cc1cc(C)cc(NC(=O)N2CCN(C(=O)c3nsc4ccccc34)CC2)c1	/	/	/	/	/	-7.3%

Bioassay records deposited in PubChem by National Center for Advancing Translational Sciences (NCATS).
